Test results taken from PubChem BioAssay (NCATS).
Results filed as inconclusive are left out. Calls of active or inactive are those of the source. The call rests on the fitted dose curve; in most records, active means well fitted curve in the direction sought with a large enough effect; inconclusive means small, poorly fitted or top-dose-only effect, or another doubt; inactive means no such curve, though single readings can be large; an effect the other way counts as inactive or inconclusive.

Experiments:
MCC-13 = test: qHTS assay to identify novel small-molecules to repurpose for Merkel cell carcinoma treatment (AID 1296009); conditions: MCC and control cell lines, CellTiter-Glo viability, 72 h; series mostly up to 46 µM; further: nearly all actives have a fitted effect of over 60% in size
Outline: (§1)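 After compound transfer in DMSO, plates were kept 72 hr at 37 degree celsius. Luminescent ATP signal from CellTiter-Glo served as viability measure, normalized against DMSO and no-cell controls.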

MCC-26 = test: as above; conditions: MCC and control cell lines, CellTiter-Glo viability, 72 h; series mostly up to 46 µM
Outline: as §1

MKL-1 = test: as above; conditions: MCC and control cell lines, CellTiter-Glo viability, 72 h; series mostly up to 46 µM
Outline: as §1

MKL-2 = test: as above; conditions: MCC and control cell lines, CellTiter-Glo viability, 72 h; series mostly up to 46 µM
Outline: as §1

UISO = test: as above; conditions: MCC and control cell lines, CellTiter-Glo viability, 72 h; series mostly up to 46 µM
Outline: as §1

WaGa = test: as above; conditions: MCC and control cell lines, CellTiter-Glo viability, 72 h; series mostly up to 46 µM
Outline: as §1

C33A = test: Primary qHTS to identify gynecologic anti-cancer compounds using libraries of approved drugs and bioactive compounds (AID 1345084); conditions: Gynecologic cancer cell panel viability, ATPlite luminescence, 48 h; series mostly up to 57.5 µM; further: nearly all actives have a fitted effect of over 55% in size
Outline: (§2)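 In this quantitative HTS, cell killing is estimated from loss of ATP-dependent luciferase light. Cells see five compound concentrations over a 48 h exposure.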

CAOV3 = test: as above; conditions: Gynecologic cancer cell panel viability, ATPlite luminescence, 48 h; series mostly up to 57.5 µM
Outline: as §2

CASKI = test: as above; conditions: Gynecologic cancer cell panel viability, ATPlite luminescence, 48 h; series mostly up to 57.5 µM
Outline: as §2

Es-2 = test: as above; conditions: Gynecologic cancer cell panel viability, ATPlite luminescence, 48 h; series mostly up to 57.5 µM
Outline: as §2

HeLa = test: as above; conditions: Gynecologic cancer cell panel viability, ATPlite luminescence, 48 h; series mostly up to 57.5 µM
Outline: as §2

Hek293T = test: as above; conditions: Gynecologic cancer cell panel viability, ATPlite luminescence, 48 h, control line for the selectivity index; series mostly up to 57.5 µM
Outline: as §2

JEG-3 = test: as above; conditions: Gynecologic cancer cell panel viability, ATPlite luminescence, 48 h; series mostly up to 57.5 µM
Outline: as §2

OV90 = test: as above; conditions: Gynecologic cancer cell panel viability, ATPlite luminescence, 48 h; series mostly up to 57.5 µM
Outline: as §2

PA-1 = test: as above; conditions: Gynecologic cancer cell panel viability, ATPlite luminescence, 48 h; series mostly up to 57.5 µM
Outline: as §2

SKOV3 = test: as above; conditions: Gynecologic cancer cell panel viability, ATPlite luminescence, 48 h; series mostly up to 57.5 µM
Outline: as §2

Tov-21-G = test: as above; conditions: Gynecologic cancer cell panel viability, ATPlite luminescence, 48 h; series mostly up to 57.5 µM
Outline: as §2

Tov112D = test: as above; conditions: Gynecologic cancer cell panel viability, ATPlite luminescence, 48 h; series mostly up to 57.5 µM
Outline: as §2

NIH3T3 = test: qHTS assay to identify novel small-molecules to repurpose for Merkel cell carcinoma treatment (AID 1296009); conditions: MCC and control cell lines, CellTiter-Glo viability, 72 h; at 44.8 µM (top of the series) unless noted; further: nearly all actives have a fitted effect of over 60% in size
Outline: as §1

Measured: Potency

CCN(CC)CCc1nc(-c2ccccc2)no1
not listed: NIH3T3
inactive: all other assays above

CCN(CC)CC1CCCCN1CC(=O)N1c2ccccc2C(=O)Nc2cccnc21 (stereo not given)
not listed: NIH3T3
inactive: all other assays above

CN/C(=C\[N+](=O)[O-])NCCSCc1csc(CN(C)C)n1
not listed: NIH3T3
inactive: all other assays above

CN(C/C=C/C#CC(C)(C)C)Cc1cccc2ccccc12
not listed: NIH3T3
inactive: all other assays above

CN[C@@H]1[C@@H](O)[C@@H](O[C@@H]2[C@H](O)[C@H](O[C@H]3OC(CN)=CC[C@H]3N)[C@@H](N)C[C@H]2N)OCC1(C)O (stereo not given in full)
not listed: NIH3T3
inactive: all other assays above

O=c1[nH]c(=O)n([C@H]2C[C@H](O)[C@@H](CO)O2)cc1I
not listed: UISO | CAOV3
inactive: all other assays above

Cc1cccc(C(=O)O)c1O
not listed: CAOV3 | Es-2 | HeLa | Hek293T | Tov-21-G
inactive: all other assays above

Cc1ccc(S(=O)(=O)NC(=O)NC2CCCCCCC2)cc1
not listed: NIH3T3
inactive: all other assays above

Cc1onc(-c2ccccc2)c1-c1ccc(S(N)(=O)=O)cc1
not listed: C33A
inactive: all other assays above

CN1C[C@@H]2C[C@H]1CN2c1cc2c(cc1F)c(=O)c(C(=O)O)cn2C1CC1
not listed: NIH3T3
inactive: all other assays above

CO[C@@]1(NC(=O)C(C(=O)O)c2ccc(O)cc2)C(=O)N2C(C(=O)O)=C(CSc3nnnn3C)CO[C@@H]21 (stereo not given in full)
not listed: NIH3T3
inactive: all other assays above

Cc1cc(C)c(NC(=O)CN(CC(=O)O)CC(=O)O)c(C)c1Br
not listed: NIH3T3
inactive: all other assays above

CCCNC(C)(C)COC(=O)c1ccccc1
not listed: NIH3T3
inactive: all other assays above

CN1C(C)(C)CCCC1(C)C
not listed: NIH3T3
inactive: all other assays above

O=C(O)CCCCC1CCSS1 (stereo not given)
not listed: NIH3T3
inactive: all other assays above
